# About 83,000 compounds went through this panel and 20% of them were active in at least one assay; those are over-represented in the sample as a whole.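 Testing used 96-well plates and a 48-hour single-concentration exposure. Example: -40 means 40% of the starting cells died.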 Values without a mark were called inactive. Activity calls are given as the source filed them. How the source made its calls: active means growth percent below 10; inactive means the rest.
# Experiments:
# Test in all cases: NCI-60 one-dose screen, 48 h (100 = growth as untreated, 0 = no growth, -100 = all killed)
# Details in all cases: 10 µM unless noted
# [1] = test system: MOLT-4 leukemia
# [2] = test system: SR leukemia
# [3] = test system: RPMI-8226 leukemia
# [4] = test system: OVCAR-8 ovarian
# [5] = test system: OVCAR-5 ovarian
# [6] = test system: OVCAR-4 ovarian
# [7] = test system: SK-OV-3 ovarian
# [8] = test system: IGROV1 ovarian
# [9] = test system: OVCAR-3 ovarian
# [10] = test system: HS 578T breast
Compound,growth [1],growth [2],growth [3],growth [4],growth [5],growth [6],growth [7],growth [8],growth [9],growth [10]
COC(C(=O)[C@@H](O)[C@@H](C)O)[C@@H]1Cc2cc3cc(O[C@H]4C[C@@H](O[C@H]5C[C@@H](O)[C@H](O)C(C)O5)[C@H](O)C(C)O4)c(C)c(O)c3c(O)c2C(=O)[C@H]1O[C@H]1C[C@@H](O[C@H]2C[C@@H](O[C@H]3C[C@@H](O)[C@@H](O)C(C)O3)[C@@H](O)C(C)O2)[C@H](O)C(C)O1 (stereo not given in full),23.9%,14.3%,9.15% (active),2.92% (active),13.7%,25.2%,25.5%,18.2%,4.91% (active),14.5%
CC(C)=CCC/C(C)=C/C=N\N=C(/N)N[N+](=O)[O-],90.9%,83.6%,93.6%,104%,103%,93.4%,98.9%,99.5%,101%,99.8%
CC(C)(N)Cc1ccccc1,103%,100%,99.9%,106%,109%,112%,106%,106%,112%,96.6%
CC(CO)NC1CCCCC1 (stereo not given),98.9%,104%,112%,103%,102%,102%,111%,102%,115%,115%
CCN1C(=O)C(=C/C=C/c2ccccc2)C(=O)N(CC)C1=O,6.92% (active),-6.58% (active),61%,54%,107%,111%,103%,84.5%,42.6%,91.2%
O=[N+]([O-])/C=C\c1ccc(Cl)c(Cl)c1,37.1%,7.87% (active),-2.51% (active),66.1%,106%,84.4%,96.4%,92.7%,44.6%,17%
C#C[C@]1(OC(=O)CCCCCC)CC[C@H]2[C@@H]3CCC4=CC(=O)CC[C@@H]4[C@H]3CC[C@@]21C,26.1%,17.5%,1.02% (active),51.9%,65.4%,53.6%,55.1%,42.5%,73%,72%
Cn1cc(-c2csc(-c3cn(CCN4CCOCC4)c4ccc(F)cc34)n2)c2cccnc21,4.03% (active),33.7%,0.0619% (active),4.93% (active),75.3%,30.5%,78.7%,21%,32.3%,60.4%
CC[C@H](C)[C@H](NC(=O)[C@H]1CCCCN1C)C(=O)N(C)[C@H](C[C@@H](O)c1nc(C(=O)N[C@@H](Cc2ccccc2)C[C@H](C)C(=O)O)cs1)C(C)C,79%,29.2%,59.8%,93.5%,101%,98%,97%,76.6%,63.2%,75.7%
COP(=O)(OC)C(O)c1ccc(Cl)cc1 (stereo not given),119%,96.1%,104%,108%,112%,104%,111%,103%,94.7%,94.1%
N#C[Se]Cc1cc(-c2ccccc2)n(-c2ccc(S(N)(=O)=O)cc2)n1,-28.4% (active),-32.5% (active),-33.5% (active),6.01% (active),-42.6% (active),2.52% (active),-42.6% (active),-35.6% (active),-80.6% (active),-17.6% (active)
CCC1(C(C)C)C(=O)NC(=S)NC1=O,105%,104%,98.8%,101%,102%,107%,118%,113%,101%,96.3%
Brc1ccc2c(c1)c(-c1nc(-c3c[nH]c4ncccc34)cs1)cn2CCN1CCOCC1,41.3%,59.7%,40.1%,45.6%,76.9%,57.3%,84.8%,29.5%,72.9%,66.8%
CC(C)=CCc1c(O)c(C(=O)CC(C)C)c(O)c2c(-c3ccccc3)cc(=O)oc12,38.5%,41.5%,8.71% (active),47.6%,84.9%,68.7%,60.9%,62.9%,33.9%,47%
Cn1cc(-c2csc(-c3cn(CCCCN4CCCCC4)c4ccc(F)cc34)n2)c2cccnc21,-62% (active),-44.9% (active),1.18% (active),91.8%,103%,87%,100%,71.7%,87.7%,67.9%
CC(C)=CCC[C@H](C(=O)O)[C@@H]1CC[C@]2(C)C3=C(CC[C@@]12C)[C@@]1(C)CC[C@H](O)C(C)(C)[C@@H]1CC3,88.6%,91.8%,88.8%,96.4%,96.8%,103%,96.7%,103%,107%,99.9%
C[S+]1C=Cc2ccccc2C1c1ccc(Cl)cc1 (stereo not given),85.7%,93.4%,40.8%,95.2%,118%,66.5%,116%,-85.2% (active),89.8%,77.7%
CCn1c2ccccc2c2cc(C(=O)c3cccc4c3CCCN4)ccc21,104%,95.3%,112%,113%,99%,101%,106%,110%,103%,92.1%
CC[C@H](C)[C@H](NC(=O)c1cccn1C)C(=O)N(C)[C@H](C[C@@H](OC(C)=O)c1nc(C(=O)N[C@@H](Cc2ccccc2)C[C@H](C)C(=O)OC)cs1)C(C)C,16.2%,14.4%,18.6%,15.6%,43.5%,46.9%,10.8%,23%,-3.92% (active),27%
O=C(Nc1ccc(Cl)cc1)Nc1nccs1,20.6%,27.3%,5.61% (active),24.9%,67.4%,81.1%,33.1%,33.6%,-26.6% (active),49.9%
CC[C@]12C=CCN3CC[C@]4(C(=C(C(=O)OC)C1)Nc1cc(OC)c(OC(C)=O)cc14)[C@@H]32,9.7% (active),7.64% (active),7.27% (active),5.97% (active),43%,38.6%,2.29% (active),26.3%,14.1%,46.7%
COc1ccc2c(c1)c(-c1nc(-c3cn(C)c4ncccc34)cs1)cn2CCN1CCOCC1,33.5%,39.1%,13.3%,29.2%,78.2%,42%,85.1%,28.7%,47.9%,31.4%
